Screens as filed in PubChem.
UBC13 polyUb = human UBC13 polyubiquitination inhibition | AID 485273 | hit rate 0.47% among 330,000 | P61088 | UBC13 polyubiquitin chain formation, TR-FRET | inhibition, % at 20 µM; in the data active = inhibition above about 45%, passing the limit was not always enough
Neddyl block = inhibitors of human cullin neddylation; TR-FRET cullin neddylation, biochemical; calls only at 25 µM; hit rate 0.58% among 360,000; AID 651699; in the data active = inhibition above about 36%
MBD2 inh = blocks human MBD2 binding to methylated DNA. Q9UBB5. TR-FRET, MBD2 binding to methylated oligonucleotide. inhibition, % at 4.4 µM. hit rate 0.31% among 370,000. AID 686964; in the data active = inhibition above about 13%
UHRF1 MBD2 ctr = human UHRF1 methylated DNA binding inhibitors; inhibition, % at 4.4 µM; UHRF1 binding to methylated oligo, TR-FRET; AID 687016; hit rate 0.75% among 370,000; in the data active = inhibition above about 21%;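 also: UHRF1 SRA domain binding a hemimethylated CpG hairpin DNA probe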
Target sequence (Q96T88 whole entry, looked up, the tested form may be a part): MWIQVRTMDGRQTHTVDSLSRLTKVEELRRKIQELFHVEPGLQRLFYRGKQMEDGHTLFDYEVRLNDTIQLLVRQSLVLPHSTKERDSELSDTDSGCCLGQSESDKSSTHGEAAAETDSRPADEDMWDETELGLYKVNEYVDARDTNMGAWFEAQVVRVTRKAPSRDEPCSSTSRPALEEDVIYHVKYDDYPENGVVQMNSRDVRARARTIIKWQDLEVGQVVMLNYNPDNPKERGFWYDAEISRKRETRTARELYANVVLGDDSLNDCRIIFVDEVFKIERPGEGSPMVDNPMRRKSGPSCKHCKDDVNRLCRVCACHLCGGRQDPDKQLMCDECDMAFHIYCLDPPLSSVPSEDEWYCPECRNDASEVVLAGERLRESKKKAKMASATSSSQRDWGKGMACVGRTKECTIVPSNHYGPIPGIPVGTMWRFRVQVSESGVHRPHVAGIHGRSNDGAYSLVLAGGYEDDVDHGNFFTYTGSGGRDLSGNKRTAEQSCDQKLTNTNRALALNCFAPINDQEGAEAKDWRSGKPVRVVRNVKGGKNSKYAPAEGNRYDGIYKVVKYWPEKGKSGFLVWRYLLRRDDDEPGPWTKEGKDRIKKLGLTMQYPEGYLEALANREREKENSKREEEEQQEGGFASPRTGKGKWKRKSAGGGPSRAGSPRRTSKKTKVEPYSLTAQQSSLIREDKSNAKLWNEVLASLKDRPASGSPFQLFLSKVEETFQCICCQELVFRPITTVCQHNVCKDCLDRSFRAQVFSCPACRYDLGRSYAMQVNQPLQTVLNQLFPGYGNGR
Casp3 counter = counter-screen for UBC13 inhibitors: human caspase-3 inhibition | shares compounds with UBC13 polyUb | Recombinant caspase-3, Caspase-Glo 3/7 luminescence, 60 min | inhibition, % at 20 µM | AID 488856 | hit rate 4% among 1,400;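 active = mean inhibition across replicates above about 26%, limit read from the data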
UBC13 confirm = confirmation of human UBC13 polyubiquitin inhibitors; UBC13 polyubiquitination, TR-FRET, biochemical; hit rate 68% among 1,400; shares compounds with UBC13 polyUb; inhibition, % at 10 µM; in the data active = inhibition above about 45%
Neddyl conf = cullin neddylation inhibition, confirmation; calls only at 25 µM; TR-FRET cullin neddylation biochemical assay; shares compounds with Neddyl block; hit rate 13% among 1,800; in the data active = inhibition above about 40%;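 also: neddylation substrate is the cullin 1 ring ligase complex with SKP2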
Large screens that a line does not name were inactive (follow-up assays come after a bar, where shown). Shown are actives, neighbours in structure and some others; about 1.8% of the full set was active somewhere.

C=CCN1C(=O)NC(=O)/C(=C\c2ccc(-c3ccccc3[N+](=O)[O-])o2)C1=O	UHRF1 MBD2 ctr 56
CCN(CC)CCCNC(=O)c1c(O)c2ccccc2n(Cc2ccccc2)c1=O	UBC13 polyUb 53 | Casp3 counter inactive | UBC13 confirm 74
O=P1(NCCCl)OCCCN1CCCl (configuration not stated)	UBC13 polyUb 46 | Casp3 counter inactive | UBC13 confirm inactive
CCCc1nc2ccccc2c(=O)n1-c1ccc(OC)cc1	none
COCCCNC(=O)c1c(NC(=O)c2ccccc2)n(Cc2ccccc2)c2nc3ccccc3nc12	UBC13 polyUb 49 (not shown: Neddyl block) | Casp3 counter inactive | UBC13 confirm inactive
COc1ccccc1CCNCc1cccc(C(F)(F)F)c1	UBC13 polyUb 52 | Casp3 counter inactive | UBC13 confirm inactive
CN(C)c1ccc(/C=C/c2cc[n+](C)c3ccccc23)cc1	none (no result: UBC13 polyUb)
NC(N)=N/N=C/c1cn(-c2ccccc2)nc1-c1cccs1	UBC13 polyUb 79 | Casp3 counter inactive | UBC13 confirm 85
O=c1[nH]c(=O)n(-c2cccc(F)c2)c(O)c1/C=C1\C=Nc2ccccc21	UHRF1 MBD2 ctr 22
CCCCCCC(=O)N/N=C/c1c(O)n(C2CC2)c(=S)[nH]c1=O	Neddyl block active | Neddyl conf inactive
CC12CNCC(C)(CNC1)C2O (configuration not stated)	UBC13 polyUb 57 | Casp3 counter inactive | UBC13 confirm inactive
CC12CCC3C(CC=C4CC(O)CCC43C)C1C/C(=C\c1ccccc1F)C2=O (configuration not stated)	none
Cc1cc(N(CCCl)CCCl)ccc1C=NNC(=O)c1cccnc1	Neddyl block active (no result: UBC13 polyUb) | Neddyl conf inactive
Cc1ccc(-n2nc(C)c3c2NC(=O)CSC3c2ccc3c(c2)OCO3)cc1 (configuration not stated)	none
CCCCCCCSc1cc(OC)c(CCNC)cc1OC	UBC13 polyUb 51 | Casp3 counter inactive | UBC13 confirm 62
O=C(C(=O)N1CCOCC1)c1cn(Cc2ccc(F)cc2)c2ccccc12	UBC13 polyUb 45 | Casp3 counter inactive | UBC13 confirm inactive
O=C1CN=C(c2ccc(Br)cc2)c2oc3ccccc3c2N1	Neddyl block active | Neddyl conf inactive
O=C(C(=O)N1CCOCC1)c1cn(Cc2ccccc2Cl)c2ccccc12	UBC13 polyUb 54 | Casp3 counter inactive | UBC13 confirm 53
COC(=O)[C@@]1(C#N)[C@@H]2C=CC(C(C)=O)=CN2[C@@H](C(N)=O)[C@@H]1c1ccc(F)cc1	UHRF1 MBD2 ctr 25
COc1ccc(CCNCc2cccc(C(F)(F)F)c2)cc1OC	none
CCN1C(=O)C(=C/C=C/c2ccco2)C(=O)N(CC)C1=S	UHRF1 MBD2 ctr 30
CN1C(=O)C(=Cc2c(OCc3cnc(Cl)s3)ccc3ccccc23)C(=O)N(C)C1=O	none
Nc1cccc(SC2CC(=O)N(c3ccc(Cl)cc3C(=O)c3ccccc3)C2=O)c1 (configuration not stated)	UHRF1 MBD2 ctr 28 (no result: UBC13 polyUb)
O=[N+]([O-])c1cc(S(=O)(=O)c2ccc(O)c([N+](=O)[O-])c2)ccc1O	UHRF1 MBD2 ctr 42
Cc1ccccc1-c1nc(CS(=O)CC(=O)N2CCC3(CC2)OCCO3)c(C)o1 (configuration not stated)	none
CCCCCCC(=O)N/N=C/c1c(O)n(C(C)CC)c(=S)[nH]c1=O (configuration not stated)	none
C=CCn1c(O)c(C(C)=NCCN2CCOCC2)c(=O)[nH]c1=O	none
Cc1ccc(OCC(=O)N2CCN(Cc3ccc4c(c3)OCO4)CC2)cc1	none
O=C(N/N=C/c1c(O)n(Cc2ccccc2)c(=O)[nH]c1=O)c1ccccc1O	Neddyl block active
ClC1C(Cl)C(Cl)C(Cl)C(Cl)C1Cl (configuration not stated)	none
COC(=O)C1=C(c2ccc(OCc3ccccc3)cc2)C[C@@H]2CC[C@H]1N2C(=O)NC1CCN(Cc2ccccc2)CC1	UBC13 polyUb 55 (no result: MBD2 inh, UHRF1 MBD2 ctr) | Casp3 counter inactive | UBC13 confirm inactive
CCCCn1nnnc1C(c1ccc(OC)cc1)N1CCC2(CC1)C(=O)NCN2c1ccccc1 (configuration not stated)	none (no result: UBC13 polyUb)
CC1(C)CN=C(Nc2nc3ccccc3s2)S1	none
CN(C)C(=O)Oc1c(Cl)cc(Cl)c2ccccc12	none
CC(C)C(=O)Nc1ccc(S(=O)(=O)N2CC3CC(C2)c2cccc(=O)n2C3)cc1 (configuration not stated)	none
O=c1[nH]c(=S)n(CCC2=CCCCC2)c(O)c1C=NC1CCN(Cc2ccccc2)CC1	none
O=C1CC(N2CC2)C(=O)N1c1ccccc1 (configuration not stated)	none (no result: UBC13 polyUb)
CN1CCC(O)(c2ccccc2)C(C(=O)c2ccccc2)C1 (configuration not stated)	none
COC(=O)CNC(=O)c1cn(CCC#N)nc1-c1ccc(F)cc1	none
O=C(O)c1ccc(-n2c(O)c(/C=C3\C=Nc4ccccc43)c(=O)[nH]c2=O)cc1	none
CN(C)C(=O)Oc1ccc(Cl)c2cccnc12	Neddyl block active | Neddyl conf inactive
O=c1c2ccccc2nc(-c2cccs2)n1-c1ccccc1	none
O=C(N/N=C/c1c(O)n(Cc2ccc(F)cc2)c(=O)[nH]c1=O)c1ccccc1O	none
O=C(c1ccccc1F)c1cn(CC(=O)N2CCCCC2)c2ccccc12	none
COc1cc2c(c(OC)c1OC)-c1ccc(O)c(=O)cc1[C@@H](N)CC2	UBC13 polyUb 100 | Casp3 counter inactive | UBC13 confirm 93
O=C(NC1CCCCC1)N1Cc2cc(N3CCOCC3)ccc2-n2nncc2C1	none (no result: UBC13 polyUb)
CCn1c(O)c(/C=N/NC(=O)c2ccccc2)c(=O)[nH]c1=S	Neddyl block active | Neddyl conf inactive
NC(N)=Nc1ccc2[nH]c3c(c2c1)C[C@@]1(O)[C@H]2Cc4ccc(O)c5c4[C@@]1(CCN2CC1CC1)[C@H]3O5	UBC13 polyUb 53 (no result: MBD2 inh, UHRF1 MBD2 ctr) | Casp3 counter inactive | UBC13 confirm inactive
COCCOC(=O)c1c(N)n(Cc2ccccc2)c2nc3ccccc3nc12	none (not shown: Neddyl block)
C[n+]1ccc(-c2ccccc2)c2ccccc21	Neddyl block active | Neddyl conf active
O=C1CN=C(c2ccc[nH]2)c2cc(Cl)ccc2N1	Neddyl block active | Neddyl conf active
COc1c(O)cc2c(c1OC)-c1ccc(OC)c(=O)cc1C(NC(C)=O)CC2 (configuration not stated)	none (no result: UBC13 polyUb)
